Assay results taken from PubChem BioAssay AID576 (NMMLSC, 2007).
Screen size: about 24,000 compounds; about 150 (0.62%) were called active.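 How the source made its calls: active means fluorescence ratio above 2.44, which is 1 plus 3 SD of all ratios; inconclusive means signal too bright to measure linearly, ratio around 10 or more; inactive means fluorescence ratio below 2.44.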 The full list was thinned out, with actives kept by preference.

experiment: intrinsic compound fluorescence with Jurkat cells – cell-based, flow cytometry, artefact control for VLA-4 allosteric ligand project, primary screen (AID 576); conditions: compound autofluorescence, hits give high values, 1 = vehicle-only cell background;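 further: green fluorescence of cells measured with 488 nm excitation and 530 nm emission; tested at 10 µM compound in the well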

Fluorescence ratio, inactive:
CCOc1cc2[nH]c(=O)n(CCC(=O)NCc3ccc(OC)cc3)c(=O)c2cc1OCC 0.94, CCn1ncc(C2=NOC(C(=O)N3CCN(c4ccccc4)CC3)C2)c1C (centres undefined) 1.1, C=C1c2cc(CC)ccc2NC(=O)N1c1ccc(C)cc1 1.01, Cc1ccc(CNC(=O)CN2CCN(Cc3ccc(Cl)cc3)C2=O)cc1 1.03, COCCOC(=O)C1=C(C)N=c2s/c(=C\c3cccs3)c(=O)n2C1c1cccs1 (centres undefined) 1.11, Cc1c(C(=O)N2CC(C)OC(C)C2)sc2nc(-c3ccccc3)cn12 (centres undefined) 1.33, Cc1nc(N2CCN(c3ncccn3)CC2)c2oc3ccccc3c2n1 1.15, CNC(=O)c1ccc2nc(NC(C)=O)sc2c1 1.01, N#Cc1ccc(COC(=O)Cn2nnc(-c3ccccc3)n2)cc1 1.04, Cc1cc(=O)n2nc(N3CCCC(C(=O)N4CCN(C)CC4)C3)sc2n1 (centres undefined) 1.07, CCOC(=O)C1CCN(C(=O)C2CCN(S(=O)(=O)N3CCCC3)CC2)CC1 0.96, CCOc1ccc(CNC(=O)C2CC(=O)N(C3CCCC3)C2)cc1OC (centres undefined) 0.92, Nc1nonc1-c1nc2ccccc2n1CCC(=O)O 1.57, Cc1cccc(N2CCN(S(=O)(=O)c3ccc4c(c3)c(=O)n(C)c(=O)n4C)CC2C)c1 (centres undefined) 1.11, Cc1ccc2c(c1)N(CCCC(=O)NCc1cccnc1)C(=O)CO2 1.05, CCOC(=O)N1CCN(CC(=O)c2ccc3c(c2)CCN3)CC1 0.99, CCOC(=O)C1CCN(C(=O)Cc2c(C(=O)O)[nH]c3ccccc23)CC1 1.09, O=C(O)CCN1C(=O)CC2(CCCCC2)C1=O 1, COc1ccccc1-n1cnc2cc(C(=O)NCC3CCCO3)ccc21 (centres undefined) 1.03, O=C(NCc1ccco1)C1CCCN(S(=O)(=O)c2cccc3nonc23)C1 (centres undefined) 1.11, COC(=O)C(C)Sc1nc2c(c(=O)n(C)c(=O)n2C)n1Cc1cccc(C)c1 (centres undefined) 1.09, O=c1[nH][nH]c(=O)c2cc(N3CCCC3)ccc12 1.01, CC(c1cccnc1)N(CCN(C)C)C(=O)Nc1ccc(Cl)c(Cl)c1 (centres undefined) 1.09, Cc1oc(C)c(C(=O)NCCCC(=O)O)c1C(=O)NCCCC(=O)O 1.08, CCS(=O)(=O)N1CCCC(C(=O)NCc2ccc(C)cc2)C1 (centres undefined) 0.99, CCC(=O)N1c2ccc(S(=O)(=O)CCC(=O)N3CCN(c4ccccc4)CC3)cc2CC1C (centres undefined) 1.09, CC(=O)Nc1ccc(NS(=O)(=O)c2cc(C)sc2C)cc1 2.14, CC(=O)N1C(=O)C2(Nc3ccccc3N2)c2ccccc21 1.04, CCOC(=O)N1CCN(S(=O)(=O)c2cc3c(cc2C)NC(=O)CO3)CC1 1.09, COCc1[nH]nc2c1C(C1C=CCCC1)C(C#N)=C(N)O2 (centres undefined) 1.09, COCCCNC(=O)CCc1nc2cccnc2n1Cc1ccc(OC)cc1 1.04, Cn1c(=O)cc(SCC(=O)N2CCN(C(=O)c3ccco3)CC2)c2ccccc21 1.12, O=S1(=O)CCN2C(=N1)SC1=C2CCN(Cc2ccccc2)C1 0.99, O=C(Nc1cccnc1)c1ccc2c(c1)OCO2 1.06, CCCCc1nc2c(=O)[nH]c3ccccc3c2o1 1.21, COC(=O)C1=C(C)OC(N)=C(C#N)C1c1cc(OC)ccc1OC (centres undefined) 1.05, CCN(CC)CCNC(=O)C1c2ccccc2C(=O)N(C)C1c1cn(C)c2ccccc12 (centres undefined) 1.11, CCOC(=O)c1sc(=S)n(-c2cccc(OC)c2)c1N 1.14, CCC1CCCCN1CCNS(=O)(=O)c1ccc2c(c1)CCN2C(C)=O (centres undefined) 1.02, Cc1ccc(S(=O)(=O)NCCN2CCOCC2)cc1C 1.05, CCOC(=O)C1CCN(C(=O)CC2C(=O)N(Cc3ccccc3)C(C)c3nc4ccccc4n32)CC1 (centres undefined) 1.02, Cc1c(C(=O)NCCN2CCOCC2)sc2nc(-c3ccc(F)cc3)cn12 1.22, CCOc1nc(OCC)nc(-n2cc(-c3ccccc3)nn2)n1 1.08, CCN1C(=O)/C(=C2/Sc3ccccc3N2CCCS(=O)(=O)O)SC1=S 1, COc1ccc(-c2cc3ccc(OCc4nn[nH]n4)cc3oc2=O)cc1 1.09, Cc1cccc(NC(=O)C2CCN(S(=O)(=O)c3cccc4cccnc34)CC2)c1 1.03, CC1(C)Oc2ccc3ccc(=O)oc3c2/C(=C/NCCO)C1=O 1.15, O=C(O)C1CCCN(S(=O)(=O)c2cccc3cccnc23)C1 (centres undefined) 0.95, Cc1cc(NC(=O)CSCc2nc(-c3cccc(Cl)c3)oc2C)no1 1.07, CCn1c(CSc2ncccn2)nnc1SCC(=O)N1c2ccccc2CC1C (centres undefined) 1, CCOC(=O)C1CCCN(C(=O)C2CCN(c3nnc(-n4cccc4)s3)CC2)C1 (centres undefined) 1.06, O=C(CC1Oc2ccccc2NC1=O)NCCCN1CCN(Cc2ccccc2)CC1 (centres undefined) 1.05, CCn1c(SCC(=O)Nc2ccccc2F)nc2c(c1=O)SC(C)C2 (centres undefined) 0.98, COc1ccccc1NC1=NC2(CCCC2)N=C(N)N1 1.04, O=C(CN1CCN(c2ccccc2F)CC1)c1ccc2c(c1)OCO2 1.02, ON=C1/C(=N\O)CC2(C/C1=N/O)OCCO2 1.11, Cn1nnnc1SCc1cc(=O)[nH]c2ccccc12 1.06, CCOC(=O)c1sc(=S)n2c1[nH]c(=O)c1ccc(C(=O)OC)cc12 1.2, COc1ccc(C2C(C(=O)N3CCN(c4ccc(OC)cc4)CC3)c3ccccc3C(=O)N2C)cc1 (centres undefined) 1.1, CC(C)C[C@H](NC(=O)[C@@H]1O[C@H]1C(=O)O)C(=O)NCCCCN=C(N)N 0.97, O=C(NCCN1C(=O)C2C3C=CC(C3)C2C1=O)Nc1ccccn1 (centres undefined) 0.86, COc1cc2c(cc1OC)C(c1ccc(C)o1)CC(=O)N2 (centres undefined) 1, Cc1nc2c(-c3ccc(F)cc3)c(C)nn2c(C)c1CCC(=O)N1CCN(c2ccccn2)CC1 1.23, O=C(CN1CCOCC1)Nc1c2c(nc3c1CCC3)CCC2 0.96, N#CC1=C(N)Oc2cc(O)ccc2C1C1CCCCC1 (centres undefined) 1.18, Cc1ccc(NC(=O)C2CCCN(S(=O)(=O)c3c(C)noc3C)C2)c(C)c1 (centres undefined) 1.07, CCOC(=O)c1ccc(CS(=O)c2ccc(Cl)cc2)o1 (centres undefined) 1.08, Cc1ccc2cccc(O)c2[n+]1[O-] 1.03, CCCOc1ccc(-c2nc(N)n[nH]2)cc1 1.01, CCn1cc(C(=O)NC2CCCCCC2)c(=O)c2cc(S(=O)(=O)N3CCCCC3)ccc21 1.18, CC(=O)Nc1ccc(S(=O)(=O)Nc2nc3n(n2)C(c2ccccc2)CC(=O)N3)cc1 (centres undefined) 1.06, COc1ccc(OC)c(C(=O)c2ccc(C(=O)O)cc2)c1 0.99, CCC(C)NC(=O)C1CCC(=O)N1Cc1ccc(C)cc1 (centres undefined) 0.99, O=C(CCn1c(=O)oc2ccccc21)Nc1ccon1 1.03, CCc1ccc(NC(=O)CSc2nc3ccccc3c(=O)n2CCN2CCOCC2)cc1 1.15, COc1cccc(NC(=O)C2CCCN2C(=O)OCc2ccccc2)c1 (centres undefined) 1.04, O=C(c1ccco1)N1CCN(C(=O)C2CC(c3ccc(F)cc3)=NO2)CC1 (centres undefined) 1.01, CC1CCCC(N2CCN(C(=O)c3ccc(F)cc3)CC2)C1 (centres undefined) 0.93, O=C(CN1CCN(c2ccc(F)cc2)CC1)Nc1cccc(C(F)(F)F)c1 0.96, CC(C)OCCCNC(=O)C1CC(=O)N(C2CCCCCCC2)C1 (centres undefined) 0.98, O=C(Cn1cc2c(n1)CCCCC2)NCCN1CCOCC1 0.97, CCOc1ccc(N(CC(=O)NCc2ccc(OC)cc2)S(=O)(=O)c2c(C)noc2C)cc1 0.82, O=C(O)CSCNC(=O)CC12CC3CC(CC(C3)C1)C2 0.77

Fluorescence ratio, active:
CC(C)(C)NC(=O)Cn1nnc(-c2ccccc2Cl)n1 3.61
